Results reported in PubChem BioAssay (NCATS).
Inconclusive results are not listed. Unmarked numbers belong to inactive results. Activity calls are given as the source filed them. The call rests on the fitted dose curve; in most records, active means well fitted inhibition curve with a large enough effect; inconclusive means small, poorly fitted or top-dose-only effect; inactive means flat fitted curve, though single readings scatter.

Tests used:
Assay in all cases: Cytotoxic Profiling of Annotated Libraries Using Quantitative High-Throughput Screening (AID 1296008); further: nearly all actives have a fitted effect of over 60% in size
Conditions in all cases: Five cell lines viability, CellTiter-Glo ATP luminescence, 48-72 h; max response: hits give low values
HEK293 = tested on: HEK293
Summary of the method: (§1)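 Cells exposed to compounds for 48 or 72 hr at 37 degrees Celsius. Viability read as ATP-coupled luminescence with CellTiter-Glo after 10 min at room temperature.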

NIH3T3 = tested on: NIH3T3
Summary of the method: as §1

HaCat = tested on: HaCat
Summary of the method: as §1

KB-3-1 = tested on: KB-3-1
Summary of the method: as §1
On the % scale 0 is the no-effect control and ±100 the full control effect; potency means the concentration at half of the fitted maximal effect.

Question: COc1cccc(OCCCN)c1-c1cc(Nc2cnc(C#N)cn2)n[nH]1 was tested. Which Potency (HEK293) did it give?
Answer: 10.3 nM (active)

Question: What about the Potency (NIH3T3) of the same compound?
Answer: 41.1 nM (active)

Question: Which results are given for Cn1cc(-c2cnn3c(N)c(Br)c(C4CCCNC4)nc23)cn1 (stereo not given)?
Answer: Potency (HEK293): 1030 nM (active); Potency (NIH3T3): 6510 nM (active)

Question: With O=C1Cc2c([nH]c3ccc(Br)cc23)-c2ncccc2N1 as the compound, how does the max response (HaCat) read?
Answer: 2.65%

Question: What about the max response (KB-3-1) of the same compound?
Answer: 2.04%

Question: What about the outcome (NIH3T3) of the same compound?
Answer: inactive

Question: Which max response (HaCat) does the source give for Nc1ncnc2c1c(-c1ccc(Cl)cc1)nn2-c1cccc(-c2cnnn2Cc2cccc(-c3ccccc3)c2)c1 here?
Answer: -3.38%

Question: What about the max response (KB-3-1) of the same compound?
Answer: -15.9%

Question: COc1ccc([C@H]2OC[C@H]3O[C@@H](O[C@H]4[C@@H]2NC[C@@H]4O)[C@H](O)[C@H]3O)cc1 was tested. Which Potency (HaCat) did it give?
Answer: 2.55 µM (active)

Question: And the Potency (KB-3-1)?
Answer: 0.904 µM (active)

Question: And the Potency (NIH3T3)?
Answer: 1140 nM (active)

Question: What does the source list for C[C@H]1CC[C@@]2(OC1)O[C@H]1CC3[C@@H]4CC[C@@H]5C[C@@H](O[C@@H]6O[C@H](CO)[C@@H](O[C@@H]7O[C@H](CO[C@@H]8OC[C@@H](O)[C@H](O)[C@H]8O)[C@@H](O[C@@H]8O[C@H](CO)[C@H](O)[C@H](O)[C@H]8O)[C@H](O)[C@H]7O)[C@H](O)[C@H]6O)CC[C@]5(C)C4CC[C@]3(C)[C@H]1[C@@H]2C (stereo not given in full)?
Answer: max response (HaCat): -10.6%; outcome (KB-3-1): inactive

Question: Which results are given for C[C@@H]1CCCN1CCc1cc2cc(-c3ccc(C#N)cc3)ccc2o1?
Answer: max response (HaCat): -29.3%; max response (KB-3-1): -23.6%

Question: What does the source list for C=C1/C(=C/C=C2\CCC[C@]3(C)[C@@H]([C@H](C)CC[C@@H](O)C(C)(C)O)CC[C@@H]23)C[C@@H](O)C[C@@H]1O?
Answer: max response (HaCat): -0.344%; max response (KB-3-1): -22.3%; Potency (NIH3T3): 14.6 nM (active)

Question: What does the source list for COc1cc2nc(N3CCN(C(=O)c4ccco4)C4CCCCC43)nc(N)c2cc1OC (stereo not given)?
Answer: max response (HaCat): 4.28%; Potency (KB-3-1): 20.6 µM (active)

Question: Which results are given for C/C=C(/C)C(=O)OC1CC(C)(C)CC2C3=CCC4C5(C)CCC(O[C@@H]6O[C@H](C(=O)O)[C@@H](O)[C@H](O)[C@H]6O[C@@H]6O[C@H](CO)[C@H](O)[C@H](O[C@@H]7OC[C@H](O)[C@H](O)[C@H]7O[C@@H]7O[C@H](CO)[C@@H](O)[C@H](O)[C@H]7O)[C@H]6O)C(C)(C)C5CCC4(C)C3(C)C(O)C(O)C12CO (stereo not given in full)?
Answer: max response (HaCat): -10.3%; max response (KB-3-1): -3.03%

Question: With CC(C)(N)c1ncc(-c2ccc(OC(F)(F)F)cc2)[nH]1 as the compound, how does the max response (HaCat) read?
Answer: -18.6%

Question: And the max response (KB-3-1)?
Answer: -11.1%
